From PubChem BioAssay AID1159580 (chemical genetic matrix, 2015)
The whole screen tested about 5,500 compounds, of which about 2,000 (36%) were called active. Roughly 18% stayed inconclusive and do not appear here. No stated cut-off is given here; in the data, active means normalized growth mostly below about 0.91 (no sharp cut-off); inconclusive means no clear call, values can overlap the other calls; inactive means mostly above about 0.92. This is one part of the list.

Test: chemical genetic growth profiling, strain panel (AID 1159580);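 further: tested at 20 µM; growth read once vehicle control cultures reached saturation at 30 °C; 1 = growth at the plate median or of vehicle wells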
Details: growth OD

Measured: normalized growth

O=C(O)c1cc(=O)c2cccc(O)c2[nH]1
inactive: S. cerevisiae deletion strains, locus YJR075W, strain HOC1, stronger effect = lower value 0.974 | S. cerevisiae deletion strains, locus YKL009W, strain mrt4, stronger effect = lower value 0.965 | S. cerevisiae deletion strains, locus YKL068W, stronger effect = lower value 0.976 | S. cerevisiae deletion strains, locus YKL085W, strain MDH1 (second series), stronger effect = lower value 0.964 | S. cerevisiae deletion strains, locus YKL085W, strain MDH1, stronger effect = lower value 0.964 | S. cerevisiae deletion strains, locus YKL160W, strain elf1, stronger effect = lower value 1.05 | S. cerevisiae deletion strains, locus YKL190W, strain CNB1, stronger effect = lower value 0.982 | S. cerevisiae deletion strains, locus YKR001C, strain vps1, stronger effect = lower value 1 | S. cerevisiae deletion strains, locus YKR026C, strain gcn3, stronger effect = lower value 1.01 | S. cerevisiae deletion strains, locus YKR091W, strain srl3, stronger effect = lower value 1.01 | S. cerevisiae deletion strains, locus YLL001W, strain dnm1, stronger effect = lower value 1.02 | S. cerevisiae deletion strains, locus YLL026W, stronger effect = lower value 1.02 | S. cerevisiae deletion strains, locus YLL041C, strain sdh2, stronger effect = lower value 1 | S. cerevisiae deletion strains, locus YLR027C, strain aat2, stronger effect = lower value 0.996 | S. cerevisiae deletion strains, locus YLR039C, strain RIC1, stronger effect = lower value 0.968 | S. cerevisiae deletion strains, locus YLR058C, strain SHM2, stronger effect = lower value 0.987 | S. cerevisiae deletion strains, locus YLR102C, strain apc9, stronger effect = lower value 0.979 | S. cerevisiae deletion strains, locus YLR113W, strain HOG1, stronger effect = lower value 0.99 | S. cerevisiae deletion strains, locus YLR221C, strain rsa3, stronger effect = lower value 0.995 | S. cerevisiae deletion strains, locus YLR258W, strain gsy2, stronger effect = lower value 1.03 | S. cerevisiae deletion strains, locus YLR262C, strain YPT6 (second series), stronger effect = lower value 1.01 | S. cerevisiae deletion strains, locus YLR262C, strain YPT6, stronger effect = lower value 0.971 | S. cerevisiae deletion strains, locus YLR268W, strain sec22, stronger effect = lower value 0.916 | S. cerevisiae deletion strains, locus YLR320W, strain mms22, stronger effect = lower value 1.01 | S. cerevisiae deletion strains, locus YLR330W, strain CHS5, stronger effect = lower value 0.991 | S. cerevisiae deletion strains, locus YLR342W, strain FKS1 (second series), stronger effect = lower value 1.08 | S. cerevisiae deletion strains, locus YLR342W, strain FKS1, stronger effect = lower value 1.02 | S. cerevisiae deletion strains, locus YLR357W, strain rsc2, stronger effect = lower value 1.05 | S. cerevisiae deletion strains, locus YLR370C, strain arc18, stronger effect = lower value 1.04 | S. cerevisiae deletion strains, locus YLR371W, strain rom2, stronger effect = lower value 0.98 | S. cerevisiae deletion strains, locus YLR384C, strain iki3, stronger effect = lower value 1.02 | S. cerevisiae deletion strains, locus YLR418C, strain cdc73, stronger effect = lower value 1.03 | S. cerevisiae deletion strains, locus YML016C, strain PPZ1, stronger effect = lower value 1 | S. cerevisiae deletion strains, locus YML032C, strain rad52, stronger effect = lower value 0.961 | S. cerevisiae deletion strains, locus YML120C, strain ndi1, stronger effect = lower value 1.01 | S. cerevisiae deletion strains, locus YML124C, strain tub3, stronger effect = lower value 0.977 | S. cerevisiae deletion strains, locus YMR058W, strain fet3, stronger effect = lower value 1.02 | S. cerevisiae deletion strains, locus YMR078C, strain ctf18, stronger effect = lower value 0.991 | S. cerevisiae deletion strains, locus YMR125W, strain sto1, stronger effect = lower value 1.02 | S. cerevisiae deletion strains, locus YMR129W, stronger effect = lower value 1.02 | S. cerevisiae deletion strains, locus YMR205C, strain PFK2, stronger effect = lower value 1.02 | S. cerevisiae deletion strains, locus YMR223W, strain ubp8, stronger effect = lower value 1.03 | S. cerevisiae deletion strains, locus YMR231W, strain pep5, stronger effect = lower value 1.01 | S. cerevisiae deletion strains, locus YMR263W, strain SAP30, stronger effect = lower value 0.975 | S. cerevisiae deletion strains, locus YMR307W, strain GAS1, stronger effect = lower value 1.09 | S. cerevisiae deletion strains, locus YNL067W, strain RPL9B, stronger effect = lower value 0.967 | S. cerevisiae deletion strains, locus YNL071W, strain lat1, stronger effect = lower value 1.02 | S. cerevisiae deletion strains, locus YNL128W, strain TEP1, stronger effect = lower value 0.983 | S. cerevisiae deletion strains, locus YNL153C, strain GIM3, stronger effect = lower value 0.97 | S. cerevisiae deletion strains, locus YNL183C, strain NPR1, stronger effect = lower value 0.917 | S. cerevisiae deletion strains, locus YNL209W, strain ssb2, stronger effect = lower value 0.999 | S. cerevisiae deletion strains, locus YNL233W, strain BNI4, stronger effect = lower value 0.97 | S. cerevisiae deletion strains, locus YNL248C, strain rpa49, stronger effect = lower value 1.03 | S. cerevisiae deletion strains, locus YNL250W, strain rad50, stronger effect = lower value 0.967 | S. cerevisiae deletion strains, locus YNL271C, strain bni1, stronger effect = lower value 0.976 | S. cerevisiae deletion strains, locus YNL298W, strain CLA4, stronger effect = lower value 0.987 | S. cerevisiae deletion strains, locus YNL307C, strain MCK1, stronger effect = lower value 0.981 | S. cerevisiae deletion strains, locus YNL322C, strain KRE1 (second series), stronger effect = lower value 1.03 | S. cerevisiae deletion strains, locus YNL322C, strain KRE1, stronger effect = lower value 0.984 | S. cerevisiae deletion strains, locus YNR049C, strain mso1, stronger effect = lower value 1.02 | S. cerevisiae deletion strains, locus YNR052C, strain pop2, stronger effect = lower value 1 | S. cerevisiae deletion strains, locus YOL006C, strain TOP1, stronger effect = lower value 1.02 | S. cerevisiae deletion strains, locus YOL012C, strain htz1 0.728 | S. cerevisiae deletion strains, locus YOL147C, strain pex11, stronger effect = lower value 0.985 | S. cerevisiae deletion strains, locus YOR001W, strain rrp6, stronger effect = lower value 0.956 | S. cerevisiae deletion strains, locus YOR061W, strain CKA2, stronger effect = lower value 0.992 | S. cerevisiae deletion strains, locus YOR069W, strain VPS5, stronger effect = lower value 0.991 | S. cerevisiae deletion strains, locus YOR070C, strain gyp1, stronger effect = lower value 1.02 | S. cerevisiae deletion strains, locus YOR080W, strain dia2, stronger effect = lower value 1.01 | S. cerevisiae deletion strains, locus YOR083W, strain WHI5, stronger effect = lower value 1.05 | S. cerevisiae deletion strains, locus YOR106W, strain vam3, stronger effect = lower value 1.03 | S. cerevisiae deletion strains, locus YOR136W, strain idh2, stronger effect = lower value 0.99 | S. cerevisiae deletion strains, locus YOR144C, strain elg1, stronger effect = lower value 0.99 | S. cerevisiae deletion strains, locus YOR184W, strain ser1, stronger effect = lower value 0.972 | S. cerevisiae deletion strains, locus YOR231W, strain MKK1, stronger effect = lower value 0.982 | S. cerevisiae deletion strains, locus YOR265W, strain rbl2, stronger effect = lower value 1.01 | S. cerevisiae deletion strains, locus YOR270C, strain vph1, stronger effect = lower value 0.995 | S. cerevisiae deletion strains, locus YOR290C, strain snf2, stronger effect = lower value 1.06 | S. cerevisiae deletion strains, locus YOR316C, strain cot1, stronger effect = lower value 0.966 | S. cerevisiae deletion strains, locus YPL051W, strain arl3, stronger effect = lower value 1.04 | S. cerevisiae deletion strains, locus YPL055C, strain LGE1, stronger effect = lower value 0.951 | S. cerevisiae deletion strains, locus YPL078C, strain atp4, stronger effect = lower value 1.04 | S. cerevisiae deletion strains, locus YPL106C, strain sse1, stronger effect = lower value 1.03 | S. cerevisiae deletion strains, locus YPL240C, strain hsp82, stronger effect = lower value 1.01 | S. cerevisiae deletion strains, locus YPL241C, strain CIN2, stronger effect = lower value 0.982 | S. cerevisiae deletion strains, locus YPL256C, strain CLN2, stronger effect = lower value 0.965 | S. cerevisiae deletion strains, locus YPR119W, strain clb2, stronger effect = lower value 0.987 | S. cerevisiae deletion strains, locus YPR141C, strain kar3, stronger effect = lower value 0.97 | S. cerevisiae deletion strains, locus YPR163C, strain tif3, stronger effect = lower value 0.989 | S. cerevisiae deletion strains, locus YPR167C, strain met16, stronger effect = lower value 0.973 | S. cerevisiae deletion strains, strain wtn01, stronger effect = lower value 0.995 | S. cerevisiae strains, strain wild type, stronger effect = lower value 1
